Screening data from PubChem.
Hits are enriched below; roughly 0.54% of the tested compounds scored in any of these assays.
MBNL1-CUG inh = qHTS Assay for Inhibitors of MBNL1-poly(CUG) RNA binding; Muscleblind-like protein 1 (Homo sapiens), Q9NR56; TR-FRET MBNL1-His/biotin-(CUG)12 binding, 665/545 ratio; Potency, µM (titrated, usually from 57.5 µM), for inactives: top-dose activity change, negative = inhibition, usual class: inhibitors; hit rate 0.036% among 280,000; AID 2675, 2010; active = well fitted inhibition curve with a large enough effect in the signal ratio, with a control signal flat, not every such curve was filed as active; inconclusive = small, poorly fitted or top-dose-only effect, or effect the other way, or a change in a side signal; inactive = no such curve, though single readings can be large or run the other way; the % refers to the signal ratio; note: potency is the fitted concentration of half-maximal effect; % is set by controls: 0 for no effect and ±100 for the full control effect
Target sequence (Q9NR56 whole entry, looked up): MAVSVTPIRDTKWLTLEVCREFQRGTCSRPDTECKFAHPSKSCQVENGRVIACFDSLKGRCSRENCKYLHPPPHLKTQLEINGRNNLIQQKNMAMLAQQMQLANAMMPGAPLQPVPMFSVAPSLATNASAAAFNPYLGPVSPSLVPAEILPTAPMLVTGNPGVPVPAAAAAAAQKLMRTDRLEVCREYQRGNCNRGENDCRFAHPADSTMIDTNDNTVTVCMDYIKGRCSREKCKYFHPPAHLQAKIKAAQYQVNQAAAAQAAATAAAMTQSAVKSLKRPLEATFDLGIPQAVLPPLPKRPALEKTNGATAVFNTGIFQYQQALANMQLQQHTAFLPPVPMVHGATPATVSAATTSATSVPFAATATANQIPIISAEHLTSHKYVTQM
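TR-FRET readout: Ex 340 nm, 665/545 nm emission ratio, normalized to buffer-only (basal) and MBNL1-(CUG)12 controls. Complex of MBNL1-His with Biotin-(CUG)12, compounds 92 nM–58 uM, incubated 60 min at room temperature.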
Vif-A3G inh = qHTS for Inhibitors of Vif-A3G Interactions: qHTS; DNA dC->dU-editing enzyme APOBEC-3G (Homo sapiens), Q9HC16; HeLa A3G-eYFP + Vif (tagged APOBEC3G with the HIV-1 protein that degrades it), YFP fluorescence, overnight; Potency, µM (highest dose often 46.1 µM), without a hit: top-dose activity, negative = active, actives largely listed as inhibitors; hit rate 0.076% among 410,000; AID 602310, 2012; note: potency is the fitted concentration of half-maximal effect; % is set by controls: 0 for no effect and ±100 for the full control effect; nearly all actives have a fitted effect of over 60% in size
Target sequence (Q9HC16 whole entry, looked up): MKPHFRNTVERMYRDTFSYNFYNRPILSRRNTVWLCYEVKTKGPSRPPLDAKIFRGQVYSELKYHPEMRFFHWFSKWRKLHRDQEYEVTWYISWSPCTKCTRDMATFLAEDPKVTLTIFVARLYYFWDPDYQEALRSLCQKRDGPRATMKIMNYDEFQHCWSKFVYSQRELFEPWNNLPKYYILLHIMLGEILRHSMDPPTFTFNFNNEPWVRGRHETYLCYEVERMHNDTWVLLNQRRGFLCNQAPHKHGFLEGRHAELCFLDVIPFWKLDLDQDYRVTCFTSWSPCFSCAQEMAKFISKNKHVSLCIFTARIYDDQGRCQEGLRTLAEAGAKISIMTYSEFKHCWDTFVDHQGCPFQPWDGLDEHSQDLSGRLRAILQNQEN
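Read-out is eYFP fluorescence (Ex 488/Em 500-530) from Vif-expressing HeLa A3G-eYFP cells; more signal means A3G escaped Vif-mediated degradation. Cells plated overnight, compound pinned in, incubated overnight at 37 deg C.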
TCR activator = Activators of T cell receptors: qHTS campaign; primary human leukocytes, anti-CD3, IL-2 HTRF, 48 h; 330,000 tested, under 10 active; Potency, µM (titrated, usually from 9.22 µM), for inactives: top-dose activation of IL-2 secretion, most hits filed as activators; note: % of control where 0% means no effect
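1) Mix primary human leukocytes, a-CD3 beads and compound. 2) Incubate 48 hr. 3) Add HTRF IL-2 reagents (a-IL-2-K, a-IL-2-d2).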
Vif-A3F inh = qHTS for Inhibitors of Vif-A3F Interactions: qHTS | hit rate 0.2% among 390,000 | HeLa A3F-eYFP + Vif (tagged APOBEC3F with the HIV-1 protein that degrades it), YFP fluorescence increase | Potency, µM (doses to about 46.1 µM), for the others: at the highest dose activity, negative = active | AID 602313, 2012; note: potency is the fitted concentration of half-maximal effect; % of control where 0% means no effect; nearly all actives have a fitted effect of over 65% in size
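HeLa cells stably expressing A3F-eYFP plus Vif, plated and incubated overnight at 37 deg C, then exposed to compounds overnight at 37 deg C. Blocked degradation read as raised yellow fluorescence (Ex 488/Em 500-530).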
BCR signal inh = qHTS Assay to Find Inhibitors of Chronic Active B-Cell Receptor Signaling; ABC-DLBCL IkBa-CBG/CBR reporter, luminescence ratio, 4 h; Potency, µM (highest dose often 46.1 µM), for inactives: top-dose activity change, negative = inhibition, actives largely listed as inhibitors; hit rate 0.05% among 340,000; active = well fitted inhibition curve with a large enough effect in the signal ratio, with a control signal flat, not every such curve was filed as active; inconclusive = small, poorly fitted or top-dose-only effect, or effect the other way, or a change in a side signal; the % refers to the signal ratio;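 note: potency is the fitted concentration of half-maximal effect; plate controls were basal doxycycline-induced cells for no effect and cells given 10 µM MG132 for full effect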
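Cell line TMD8 (human ABC DLBCL), stably expressing tet-inducible CBG68-IkBa fusion and CBR; IMDM/0.5% FBS; cpd up to 46 uM; dox induction, 4 h, 37C/5% CO2; dual luminescence; green/red ratio; MG132 control.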
uPA surface inh = qHTS for Inhibitors of Cell Surface uPA Generation; cell surface uPA generation assay, qHTS; Potency, µM (series often up to 38.3 µM), for inactives: at the highest dose activity change, negative = inhibition, actives largely listed as inhibitors; hit rate 0.31% among 330,000; active = well fitted inhibition curve with a large enough effect; inconclusive = small, poorly fitted or top-dose-only effect; inactive = no such curve, though single readings can be large or run the other way; tested in mouse RAW 264.7 cells; note: potency is the fitted concentration of half-maximal effect; % is set by controls: 0 for no effect and ±100 for the full control effect; nearly all actives have a fitted effect of over 55% in size
The depositor's hits bear a star; ? = inconclusive; . = no result given; [ ] = another dose, or the depositor's remark. Unless noted, calls come from the whole dose curve; as a rule, active = well fitted curve in the direction sought with a large enough effect; inconclusive = small, poorly fitted or top-dose-only effect, or another doubt; inactive = no such curve, though single readings can be large; an effect the other way counts as inactive or inconclusive.

SMILES	MBNL1-CUG inh	Vif-A3G inh	TCR activator	Vif-A3F inh	BCR signal inh	uPA surface inh
CCN(CC)S(=O)(=O)c1ccc(N2CCCCC2)c(NC(=O)/C(C#N)=C/c2ccc(OC)cc2)c1	0%	0%	1%[46.1 µM]	-1%	0%	3%
O=C(Nc1cc(=O)[nH]c(=O)[nH]1)c1cccc(C(F)(F)F)c1	-8%	?	-5%	1%	-1%	-2%
CC[n+]1ccc(/C=C/c2c[nH]c3ccccc23)cc1	?	5µM*	7%	7.1µM*	0%	?
CCCCNc1c(-c2ccc(SC3CCCCC3)cc2)nc2cnccn12	.	3.2µM*	-7%	?	?	0%
COc1ccc(NC(=O)c2nc(C)c(C3(C)CC(c4cccnc4)=NO3)s2)cc1 (stereo not given)	1%	-26%	-2%	-3%	?	1.6µM*
COc1ccc2nc(N(CCN(C)C)C(=O)/C=C/c3cccs3)sc2c1	-1%	-22%	12%	-29%	?	10µM*
COc1cc(C(=O)NCC(=O)N2CCN(S(=O)(=O)c3cc(C)ccc3C)CC2)cc(OC)c1OC	-1%	6.3µM*	2%	-15%	?	2.2µM*
COc1ccc(Cl)cc1NC(=O)CN(C)CC(=O)Nc1cc(OC)c(OC)c(OC)c1	4%	?	-3%	-2%	-1%	3.5µM*
CCCCNc1ccc(/C=C2\C=Cc3ccccc32)cc1	.	-2%	.	.	.	.
S=C(Nc1ccc2c(c1)OCO2)N1CCN(Cc2ccco2)CC1	1%	-5%	1%	1%	?	4.5µM*
C1=Cc2ccccc2/C1=C\c1cc[cH-]c1.[Fe+2].c1cc[cH-]c1	.	3%	.	.	.	.
COc1ccc2[nH]c(CCc3nc4c(OC)c(OC)ccc4[nH]3)nc2c1OC	.	0%	.	.	.	.
CCN(CC(=O)NCc1ccc(F)cc1)C(=O)/C=C/c1ccc(OC)c(S(=O)(=O)NC(C)C)c1	13%	2.8µM*	1%	-2%	?	-13%
Cc1ccc2c(C(=O)CNc3nccs3)c[nH]c2c1	.	2%	.	.	.	.
COC(=O)c1ccc(N)c(N=CC2=C(O)CC(C)(C)CC2=O)c1	?	-6%	-3%[46.1 µM]	?	-15%	-6%
COc1cc(/C=C/c2onc(C)c2[N+](=O)[O-])cc(OC)c1OC	.	0%	-22%	-5%	.	-3%
N#Cc1cc2ccccc2nc1SCc1ccccn1	23%	?	.	13µM*	?	.
CCCCOC(=O)c1ccc(NC(=O)CN2C(=O)NC3(CCCCCC3)C2=O)cc1	.	-6%	7%	-8%	1%	8.9µM*
C=CCNC(=O)c1ccc2c3n(nc2c1)-c1ccc(Cl)cc1CO3	.	0%	1%	1%	.	5µM*
Cc1cc(/C=C\c2ccc3cc(N(C)C)ccc3[n+]2C)c(C)n1-c1ccccc1	.	7.1µM*	4%	3.2µM*	?	?
Cc1ccc2c(C(=O)CNc3nc(C)c(C)s3)c(C)[nH]c2c1	.	0%	.	.	.	.
CC[N+]1(CC(=O)c2ccc(OC)cc2)CCCCC1	.	2%	.	.	.	.
CC(=O)N/N=C/c1cc(C(C)(C)C)cc(/C=N/NC(C)=O)c1O	27%	13µM*	-2%	22µM*	-1%	-6%
Cc1cc(C)c2nc3sc(C(=O)N4CCOCC4)c(N)c3cc2c1	?	?	6%	?	?	-79%
O=C(Nc1cccc(Nc2ccccc2)c1)c1cnn2c1NC(=C1CC1)C=C2C(F)F	.	0%	.	.	.	.
SMILES	MBNL1-CUG inh	Vif-A3G inh	TCR activator	Vif-A3F inh	BCR signal inh	uPA surface inh
C/C(=N\Nc1nccnc1Cl)c1ccc(O)cc1	16%	-1%	16%	2%	1%	-10%
CCc1ccc(-c2cc(C(F)(F)F)n3nc(C(=O)Nc4cnn(Cc5ccc(C)cc5)c4)cc3n2)s1	2%	?	0%	11µM*	-7%	.
C[n+]1ccc(/C=C/c2ccc([N+](C)(C)C)cc2)c2ccccc21	.	4%	.	.	.	.
COc1ccc2nc(N3C(=O)/C(=C/c4ccccc4)NC3=S)sc2c1	.	5µM*	0%[46.1 µM]	13µM*	4%	1%
COc1ccc(-c2cc(C(=O)N3CCOCC3)c3ccccc3n2)cc1OC	.	-1%	0%	1%	-19%	-5%
Nc1nc2c(nc(N3CCOCC3)n2COCCO)c(=O)[nH]1	.	4%	.	.	.	.
CN(C)c1ccc(/C=C2\CCc3cc(N)ccc32)cc1	.	1%	.	.	.	.
O=C(Cc1ccc(-c2ccccc2)cc1)NO	.	-1%	.	.	.	.
CC(C)(C)n1ncc2c(=O)n(Cc3c(F)cc(Cl)cc3F)cnc21	.	-5%	.	.	.	.
C[n+]1ccc(/C=C/c2cc[n+](C)c3ccccc23)c2ccccc21	.	13µM*	.	.	.	.
[O-][N+]12CCCc3cccc(c31)CCC2	.	-4%	.	.	.	.
CC1CCCN(c2ncnc3c2cnn3-c2ccc(Cl)cc2)C1 (stereo not given)	-4%	-2%	-2%	-3%	-2%	2.2µM*
Cc1cccc2cc3c(N)c(C(=O)Nc4ccc(N5CCOCC5)cc4)sc3nc12	-1%	13µM*	3%	?	10%	?
C[C@H](NC(=O)[C@H](Cc1ccccc1)n1c(=O)[nH]c2ccccc2c1=O)C(=O)N1CCC(C(=O)O)CC1	-1%	1%	-8%	-7%	10%	4.5µM*
Cc1ccc(CN2[C@H]3CCCC[C@@H]3OCCS2(=O)=O)cc1	.	2%	.	.	.	.
COc1ccc(-c2cc(C(=O)N/N=C(\C)c3cccnc3)c3ccccc3n2)cc1	16%	-22%	2%	-14%	?	8.9µM*
CCn1c(/C=C/N(C)c2ccccc2)[n+](CC)c2ccc(Cl)cc21	?	4%	.	-2%	?	?
Cn1cc(C(=O)N/N=C/C(Br)=C/c2ccccc2)ccc1=O	.	?	-6%	?	?	5.6µM*
C=CC(=O)N1CCC[C@@H](n2nc(-c3ccc(Oc4ccccc4)cc3)c3c(N)ncnc32)C1	.	-3%[92.2 µM]	.	.	.	.
Cc1cc(C(=O)N/N=C/c2ccc([N+](=O)[O-])o2)c(C)o1	.	-14%	-2%	0%	?	10µM*
COc1ccc2[nH]c3c(C)c4ccncc4c(C)c3c2c1	?	-4%	3%	?	?	1.8µM*
CCOc1ccc(NC(=O)/C(C#N)=C/c2ccc(N3CCCC3)c(C)c2)cc1	276%	4µM*	7%[46.1 µM]	2.5µM*	?	2%
